Out of some 59,000 compounds screened, about 60 (0.1%) were called active. No rule for the calls is given here. Only a selection was taken, and actives are over-represented in it overall.

The assay in a line: qHTS Assay for Spectroscopic Profiling in A488 Spectral Region. As to conditions: compound autofluorescence; max dye equivalency: Compound Type: qHTS ECL - SigmaAldrich, hits give high values unless noted; outcome: dye equivalency, Compound Type: qHTS ECL - MLSMR unless noted. An excerpt:
NIH Molecular Libraries Screening Centers Network [MLSCN]
NIH Chemical Genomics Center [NCGC]
Occasionally, the artifactual effect may originate from the compounds own spectral or other biophysical properties which generally tend to track its assay concentration. Pre-screening/profiling the library with respect to the compounds spectral properties should help one exclude false positives early on. While the most informative fluorescent profiling data set is obtained by performing a full excitation and emission scan of each well by using a monochromator-based plate reader, such an approach is practical only on a very limited scale as scanning each well requires long time. An alternative approach, applied here, is to perform plate reader scans using selected excitation and emission wavelength pairs to generate a multidimensional relational database that correlates compound concentration and the respective relative fluorescence intensity at a given wavelength set. A standard curve of Alexa 488 (A488) present on each plate as six-point concentration series, was used to compute a normalized fluorescence response, termed dye-equivalent concentration, for each compound at each concentration.
NCGC Assay Protocol Summary:
100 mM Tris buffer, pH 8.0
The wells in columns 1 through 4 of a Kalypsys polypropylene 1536-well compound plate were filled with standard solutions of fluorophore corresponding to the spectral region of interest. Solutions of A488 were placed in the following wells: Y1, Z1: 3 mM, Y2, Z2: 300 uM, Y3, Z3: 30 uM, Y4, Z4: zero (DMSO), AA1, AB1: 3 uM, AA2, AB2: 900 nM, AA3, AB3: 300 nM, AA4, AB4: zero (DMSO).
Six uL of buffer were dispensed to 1536-well Greiner black plates. Compounds and dye standards (23 nL) were transferred via Kalypsys PinTool. The plates were incubated for 15 min at room temperature, and then read on ViewLux (Perkin-Elmer) High-throughput CCD imager using 480 nm and 540 nm excitation and emission filter set.
Keywords: NIH Roadmap, MLSCN, MLI, MLSMR, qHTS, NCGC, A488, A-488, Fluorescent Profiling.
Background: qHTS replaces the single test concentration by a dilution series.
Take `O=C(Nc1nn(Cc2ccccc2F)cc1Br)c1cccs1`: the outcome is “inactive [dye equivalency, Compound Type: qHTS ECL - DPISMR]”. Same read-out and setting: under `COc1cc(C2C(C#N)=C(N)Oc3n[nH]c(-c4ccccn4)c32)cc(OC)c1OC` (configuration not stated) stands “inactive”; under `CS(=O)(=O)c1ccc2nc(NC(=O)CN3CCCCCC3)sc2c1`, “inactive”; under `O=C(Cn1c(-c2ccccn2)nc2ccccc21)NCCN1CCOCC1`, “inactive [dye equivalency, Compound Type: qHTS ECL - DPISMR]”. For the compound `Oc1c(C(c2ccccn2)N2CCOCC2)ccc2cccnc12` (configuration not stated), the result was inactive. For `CC(=O)c1sc2nc(SCC(=O)N3CCCCC3)[nH]c(=O)c2c1C`, the outcome is “inactive [dye equivalency, Compound Type: qHTS ECL - DPISMR]”. On to `CC(C)NC(=O)N1CC[C@@]2(CCCN(C(=O)c3ccco3)C2)C1`, for which the outcome was “inactive [dye equivalency, Compound Type: qHTS ECL - Pharmacopeia]”. `Cc1noc(C)c1S(=O)(=O)Nc1ccc(C(=O)O)cc1`: the outcome was “inactive [dye equivalency, Compound Type: qHTS ECL - DPISMR]”. With `Cc1nc2cnc(N3CCNCC3)nc2n(Cc2ccc(F)cc2)c1=O`, the outcome was “inactive [dye equivalency, Compound Type: qHTS ECL - Pharmacopeia]”.

As to `O=C(Nc1ccccc1)N(Cc1cccnc1)Cc1ccco1`, the outcome is “inactive [dye equivalency, Compound Type: qHTS ECL - DPISMR]”. With `Cc1cc(C(F)(F)F)n2ncc(-c3ccccc3)c2n1`, the outcome was “inactive [dye equivalency, Compound Type: qHTS ECL - DPISMR]”. Still for that read-out and setting: next, `N#Cc1cccc(-c2nc3cnc(N4CCNCC4)nc3n(C3CC3)c2=O)c1`: “inactive [dye equivalency, Compound Type: qHTS ECL - Pharmacopeia]”; `Clc1ccccc1-c1cc(NCCN2CCOCC2)ncn1`: “inactive [dye equivalency, Compound Type: qHTS ECL - Pharmacopeia]”; `CNC(=O)NCCN1CCCC1=O`: “inactive”. The same measure, in the same setting: under `COc1ccc2oc(C)c(NC(C)=O)c2c1` stands “inactive”. Same read-out and setting: next, `CCCc1cc(=O)[nH]c(SCc2ccc(C#N)cc2)n1`: “inactive [dye equivalency, Compound Type: qHTS ECL - DPISMR]”; `O=c1c(-c2ccc(F)cc2)nc2cncnc2n1-c1ccccc1`: “inactive [dye equivalency, Compound Type: qHTS ECL - Pharmacopeia]”; `Cn1c(CC(=O)Nc2ccccc2)nnc1SCC(=O)c1ccccc1`: “inactive [dye equivalency, Compound Type: qHTS ECL - DPISMR]”.

On to `c1cnc(NC2C3CC4CC(C3)CC2C4)nc1` (configuration not stated), for which the result was inactive. Same read-out and setting: next, `Brc1ccc(Nc2c3c(nc4ncnn24)CCC3)cc1`: “inactive”; `COCCn1c(=O)c(-c2cc(F)cc(F)c2)nc2cnc(N3CCNCC3)nc21`: “inactive [dye equivalency, Compound Type: qHTS ECL - Pharmacopeia]”; `ClC(Cl)(Cl)C(N1CCN(c2ccccc2)CC1)N1CCN(c2ccccc2)CC1`: “inactive [dye equivalency, Compound Type: qHTS ECL - NCI]”.

`CCc1nc(C)cn1S(=O)(=O)c1cc(OC)c(C)cc1C`: the outcome was inactive. The same measure, in the same setting: next, `CCCC1C(c2ccccc2)C(C#N)(C#N)C2(C#N)CC1(N)NC2=O` (configuration not stated): “inactive [dye equivalency, Compound Type: qHTS ECL - DPISMR]”; `COc1ccccc1CNc1ncncc1-c1cccc(NS(C)(=O)=O)c1`: “inactive [dye equivalency, Compound Type: qHTS ECL - Pharmacopeia]”. Same read-out and setting: under `Cc1ccc(Oc2nc3ccccc3n3c(C)nnc23)cc1` stands “inactive [dye equivalency, Compound Type: qHTS ECL - DPISMR]”; under `COc1cc(OC)cc(C(=O)Nc2ccc(-c3nc4ccccc4o3)c(O)c2)c1`, “inactive”. On to `CN1CCN(C(=O)C2C3C=CC(C3)C2C(=O)O)CC1` (configuration not stated), for which the outcome was inactive. With `Cc1ccc(-c2nnc(SC(C)C#N)n2N)cc1` (configuration not stated), the result was inactive.

`c1cncc(-c2nc(N3CCNCC3)c3ccccc3n2)c1`: the outcome is “inactive [dye equivalency, Compound Type: qHTS ECL - Pharmacopeia]”.

As for `Cn1cc(-c2nc3cnc(N4CCNCC4)nc3n(CCc3ccccc3)c2=O)c2ccccc21`, the outcome is “inactive [dye equivalency, Compound Type: qHTS ECL - Pharmacopeia]”. As for `FC(F)(F)c1cccc(Nc2ncnc3ccccc23)c1`, the outcome was “inactive [dye equivalency, Compound Type: qHTS ECL - DPISMR]”.

For `O=c1c(-c2ccc(F)cc2)nc2cnc(N3CCNCC3)nc2n1Cc1cccs1`, the outcome is “inactive [dye equivalency, Compound Type: qHTS ECL - Pharmacopeia]”. With `COc1ccc(CCN2C(=O)c3[nH]nc(-c4ccccc4O)c3C2c2ccc(C)cc2)cc1OC` (configuration not stated), the outcome is “inactive [dye equivalency, Compound Type: qHTS ECL - DPISMR]”. For the compound `CCOC(=O)CSc1nnc(-c2ccncc2)o1`, the outcome was “inactive [dye equivalency, Compound Type: qHTS ECL - DPISMR]”.

As to `CCOC(=O)c1cc2n(c1C)-c1ccccc1C2=O`, the result was inactive. For the compound `Nc1nc(N)c2[nH]c(CNc3ccc(C(=O)O)cc3)nc2n1`, the outcome is “inactive [dye equivalency, Compound Type: qHTS ECL - NCI]”.

Take `CN(C)c1ccc(CNC23CN4CN(CN(C4)C2)C3)cc1`: the outcome is “inactive [dye equivalency, Compound Type: qHTS ECL - DPISMR]”. The same measure, in the same setting: next, `CC[C@@H]1Cc2cc(O)ccc2C2=C1c1ccc(O)cc1C[C@H]2CC`: “inactive [dye equivalency, Compound Type: qHTS ECL - SigmaAldrich]”; `Cc1nc2cnc(Oc3cccc(Cl)c3)nc2n(C2CC2)c1=O`: “inactive [dye equivalency, Compound Type: qHTS ECL - Pharmacopeia]”; `COCCn1c(=O)c(-c2cc(F)cc(F)c2)nc2cncnc21`: “inactive [dye equivalency, Compound Type: qHTS ECL - Pharmacopeia]”. The same measure, in the same setting: next, `O=C(O)[C@@H]1[C@@H](C(=O)O)[C@]23C[C@@]2(C(=O)O)[C@]2(C(=O)O)CCC3=C3CCCC312`: “inactive [dye equivalency, Compound Type: qHTS ECL - NCI]”. The same measure, in the same setting: next, `CCOC(=O)N1CCN(C(=O)c2ccc3nc4cc(Cl)ccc4c(=O)n3c2)CC1`: “inactive”; `CCOc1ccccc1NC(=O)Nc1cc(OC)ccc1OC`: “inactive [dye equivalency, Compound Type: qHTS ECL - DPISMR]”. As for `COc1ccccc1CNc1cc(-c2ccccc2CN(C)C)ncn1`, the outcome is “inactive [dye equivalency, Compound Type: qHTS ECL - Pharmacopeia]”.

Regarding `CC1CN(C2CCN(C(=O)COc3ccccc3)CC2)CC(C)O1` (configuration not stated), the result was inactive. On the same count and under the same terms, next, `CC(C)NC(=O)N1CCC2(CC1)CCN(C(=O)c1cccn1C)CC2`: “inactive [dye equivalency, Compound Type: qHTS ECL - Pharmacopeia]”.

Take `COc1ccc(OCC(=O)OCC(=O)Nc2ccc(S(=O)(=O)N3CCCCC3)cc2)cc1`: the outcome was inactive. For the compound `Cc1ccc(NC2=NC(c3ccccc3)n3c(nc(C)cc3=O)N2)cc1` (configuration not stated), the outcome is “inactive [dye equivalency, Compound Type: qHTS ECL - DPISMR]”. Take `O=C(O)C1CCCCC1C(=O)Nc1ccc(Cl)cc1` (configuration not stated): the outcome is “inactive [dye equivalency, Compound Type: qHTS ECL - DPISMR]”. On the same count and under the same terms, next, `Cc1cc(C)n2nc(C(=O)Oc3ccc4c(c3)OCO4)nc2n1`: “inactive”.

As to `Cc1cc(Br)ccc1NC(=O)C1CCCO1` (configuration not stated), the outcome was “inactive [dye equivalency, Compound Type: qHTS ECL - DPISMR]”. As for `O=C(NC1(C(F)(F)F)N=C2SCCN2C1=O)c1ccco1` (configuration not stated), the result was inactive.

As to `Cc1cccc(N2CCN(C(c3ccccc3)c3nnnn3CC3CCCO3)CC2)c1C` (configuration not stated), the outcome was inactive. For `CCC(C)n1[nH]c(=O)cc1N` (configuration not stated), the outcome was inactive.

Regarding `O=C(NC1CCCCC1)N1CCc2[nH]c3ccccc3c2C1`, the outcome was “inactive [dye equivalency, Compound Type: qHTS ECL - DPISMR]”.

Turning to `O=C(NCc1ccc(Cl)cc1)c1cc2c(nc3sccn32)s1`, the outcome was inactive.

In the case of `O=C(N1CCOCC1)N1CCOCC1`, the outcome was inactive. On the same count and under the same terms, under `COc1cc([C@H]2c3cc4c(cc3[C@@H](O[C@@H]3O[C@H]5CO[C@@H](C)O[C@]5(O)C[C@H]3O)[C@@H]3COC(=O)[C@H]23)OCO4)cc(OC)c1O` stands “inactive [dye equivalency, Compound Type: qHTS ECL - SigmaAldrich]”. Turning to `O=C(O)c1c(Br)c(Br)c(Br)c(Br)c1C1c2ccc(O)cc2Oc2cc(O)ccc21`, the max dye equivalency was 15 nM [Compound Type: qHTS ECL - NCI, hits give high values] (active). For `Cc1cccc(N)c1SC1CCCCC1O` (configuration not stated), the outcome was inactive. On to `Cc1cc(C)c2c(c1)c(C)cc1nnc(SCC(=O)NCc3ccco3)n12`, for which the outcome was inactive.

As for `O=C(Oc1ccc2c(c1)CN(Cc1ccccc1)CO2)c1ccccc1`, the outcome was “inactive [dye equivalency, Compound Type: qHTS ECL - NCI]”.

As for `CN1CCc2[nH]nc(-c3n[nH]c4c3CN(C)CC4)c2C1`, the outcome was “inactive [dye equivalency, Compound Type: qHTS ECL - NCI]”.

With `CC(=O)c1c(C)[nH]c(C(=O)NCCCN2CCCC2)c1C`, the outcome was inactive.

With `Cc1ccc(S(=O)(=O)N2CCN(Cc3cccc(C)c3O)CC2)cc1`, the result was inactive. For `CCOC(=O)c1cc2n(c1N)-c1ccccc1C2=O`, the max dye equivalency was 39 nM [Compound Type: qHTS ECL - DPISMR, hits give high values] (active).
